Experimental data taken from PubChem BioAssay (Tox21).
Results filed as inconclusive are left out. Calls of active or inactive are those of the source. Unless noted, calls come from the whole dose curve; as a rule, active = well fitted curve in the direction sought with a large enough effect in the repeat runs; inconclusive = weak or mixed curves; inactive = no such curve, though single readings can be large; an effect the other way counts as inactive or inconclusive.

Key:
[1] = qHTS assay to identify small molecule antagonists of the estrogen related receptor (ERR) signaling pathway - cell viability counter screen (AID 1224818); note: potency is the fitted concentration of half-maximal effect; for viability change, negative = cytotoxic: series mostly up to about 46 µM
In short: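 Fluorescence from CellTiter-Fluor, read 30 min after reagent addition at 37 C, measured viability of ERR cells exposed to compounds for 17.5 h. Cells had settled 6 h before dosing.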

[2] = qHTS assay to identify small molecule antagonists of the estrogen related receptor (ERR) signaling pathway (AID 1224819; note: nearly all actives have a fitted effect of over 50% in size; note: potency is the fitted concentration of half-maximal effect;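 for activity change, negative = inhibition: luminescence from an ERR-driven luciferase reporter measured with One-Glo reagent; series mostly up to about 46 µM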)
In short: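 Luminescence readout (One-Glo, 30 min, RT) of ERR cell line after 18 h compound exposure at 37 C; cells seeded 2,000/well, pre-incubated 6 h, compounds pinned from DMSO stocks.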

[3] = tested on: estrogen-related receptor alpha (ERRalpha) with PGC-1alpha coactivator, human; assay: qHTS assay to identify small molecule antagonists of the estrogen related receptor signaling pathway with the pleiotropic PPARgamma coactivator (PGC) (AID 1224821; calls by dose curve; note: nearly all actives have a fitted effect of over 50% in size; note: potency is the fitted concentration of half-maximal effect;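 for activity change, negative = inhibition: series mostly up to about 46 µM; lower luminescence signal means antagonism of PGC/ERR signalling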)
In short: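 Screening used NTP's PGC/ERR cells, dosed via pin tool with compound in DMSO alongside positive and negative controls. After 18 h at 37 C, One-Glo reagent sat 30 min at room temperature before luminescence detection.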

[4] = qHTS assay to identify small molecule antagonists of the estrogen related receptor signaling pathway with the pleiotropic PPARgamma coactivator (PGC) cell viability counter screen (AID 1224822; note: potency is the fitted concentration of half-maximal effect; for viability change, negative = cytotoxic: series mostly up to about 46 µM)
In short: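 Fluorescence read-out of CellTiter-Fluor after 30 min at 37 C; PGC/ERR cells, 2,000 per well, had been exposed to DMSO-dissolved compounds for 17.5 h following a 6 h pre-incubation.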

[5] = qHTS assay to identify small molecule agonists of the estrogen related receptor signaling pathway with the pleiotropic PPARgamma coactivator (PGC) (AID 1224823)
In short: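 In this quantitative high-throughput screen, an 18 h, 37 C treatment of PGC/ERR cells with compounds in DMSO preceded a One-Glo luminescence read taken after 30 min at room temperature.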

[6] = qHTS assay to identify small molecule agonists of the estrogen related receptor (ERR) signaling pathway (AID 1224820); note: potency is the fitted concentration of half-maximal effect
In short: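 Following a 6 h settling period, 2,000 ERR cells per well receive DMSO-dissolved compounds by pin tool and incubate 18 h at 37 C; agonist activity is scored from One-Glo luminescence read 30 min post-addition.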

[7] = qHTS assay to identify small molecule antagonists of the estrogen related receptor (ERR) signaling pathway from Tox21 library - cell viability counter screen (AID 1224834); note: nearly all actives have a fitted effect of over 30% in size
In short: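 Multiplexed viability counter screen in ERR cells: 17.5 h compound exposure at 37 C, CellTiter-Fluor added, 30 min at 37 C/5% CO2, fluorescence read.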

[8] = target: Luciferin 4-monooxygenase (Photinus pyralis) (UniProt P08659); assay: qHTS assay to identify small molecule inhibitors of firefly luciferase (AID 1224835); note: series mostly up to about 120 µM; nearly all actives have a fitted effect of over 25% in size
In short: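 Inhibition of purified Photinus luciferase is measured by luminescence. Substrate levels (D-luciferin, ATP) sit at their KM values. Each compound is tested in a concentration series.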

[9] = qHTS assay to identify small molecule antagonists of the constitutive androstane receptor (CAR) signaling pathway - cell viability counter screen (AID 1224837); note: series mostly up to about 92 µM; nearly all actives have a fitted effect of over 45% in size
In short: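 Read-out: CellTiter-Fluor fluorescence after 23 hr at 37 C/5% CO2. Cells: HepG2 double-stable for hCAR and CYP2B6-2.2kb. Compounds tested at 15 concentrations in the presence of CITCO, final concentration 50 nM.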

[10] = qHTS assay to identify small molecule antagonists of the estrogen related receptor signaling pathway with the pleiotropic PPARgamma coactivator (PGC) from Tox21 10K library - cell viability counter screen (AID 1224840; active = well fitted cell-killing curve with a large enough effect in the repeat runs, not every such curve was filed as active; note: nearly all actives have a fitted effect of over 40% in size)
In short: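 Fluorescence read-out of CellTiter-Fluor viability reagent, added after cells had been exposed to compound in DMSO for 17.5 h at 37 C; 30 min development at 37 C/5% CO2. Cells: PGC/ERR line, 2,000/well.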

[11] = target: Thyrotropin receptor (Homo sapiens) (UniProt P16473); assay: qHTS assay to identify small molecule agonists of the thyroid stimulating hormone receptor (TSHR) signaling pathway (AID 1224843; calls by dose curve; note: nearly all actives have a fitted effect of over 45% in size)
In short: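 A cell-based cAMP HTRF format was run in TSHR-transfected HEK293 cells, 800 per well. Treatment: 30 min, room temperature. Detection: 1 h with labelled cAMP and anti-cAMP cryptate. Concentration-response over 15 points, three replicates.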

[12] = qHTS assay to identify small molecule agonists of the hypoxia (HIF-1) signaling pathway - cell viability counter screen (AID 1224844; calls by dose curve; note: nearly all actives have a fitted effect of over 50% in size)
In short: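 CellTiter-Glo luminescence read-out, 30 min RT, taken in the same wells as the beta-lactamase HRE reporter assay; HRE-bla ME-180 cells, 0.5% dialyzed FBS, 17 hr compound treatment at 37C, 5% CO2.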

[13] = qHTS assay to identify small molecule agonists of H2AX (AID 1224845; active = well fitted activation curve with a large enough effect in the signal ratio in the repeat runs, not every such curve was filed as active; the % refers to the signal ratio)
In short: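 Phospho-H2AX Ser139 measured by HTRF (ex 320 nm; em 665 and 620 nm) after 24 hr antibody incubation. Compounds, 15 concentrations, 0.76% DMSO, were applied to CHO-K1 cells for 3hr at 37C before lysis.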
% is set by controls: 0 for no effect and ±100 for the full control effect.

Sequence of Luciferin 4-monooxygenase (Photinus pyralis) (P08659 whole entry, looked up): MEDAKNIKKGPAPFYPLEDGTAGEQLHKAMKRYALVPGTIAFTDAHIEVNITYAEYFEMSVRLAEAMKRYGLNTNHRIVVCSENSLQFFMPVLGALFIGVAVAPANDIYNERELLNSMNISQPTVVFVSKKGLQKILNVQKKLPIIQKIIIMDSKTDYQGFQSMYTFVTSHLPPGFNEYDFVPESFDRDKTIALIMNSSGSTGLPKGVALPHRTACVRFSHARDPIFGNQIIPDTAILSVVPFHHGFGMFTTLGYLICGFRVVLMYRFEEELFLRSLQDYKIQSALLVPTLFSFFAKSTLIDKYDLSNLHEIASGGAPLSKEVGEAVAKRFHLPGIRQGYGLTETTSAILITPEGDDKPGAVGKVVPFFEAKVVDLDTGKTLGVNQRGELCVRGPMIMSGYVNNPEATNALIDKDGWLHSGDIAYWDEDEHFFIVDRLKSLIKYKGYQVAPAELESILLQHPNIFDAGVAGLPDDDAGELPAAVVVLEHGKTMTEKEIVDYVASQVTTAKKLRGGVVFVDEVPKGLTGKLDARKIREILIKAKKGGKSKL
Sequence of Thyrotropin receptor (Homo sapiens) (P16473 whole entry, looked up): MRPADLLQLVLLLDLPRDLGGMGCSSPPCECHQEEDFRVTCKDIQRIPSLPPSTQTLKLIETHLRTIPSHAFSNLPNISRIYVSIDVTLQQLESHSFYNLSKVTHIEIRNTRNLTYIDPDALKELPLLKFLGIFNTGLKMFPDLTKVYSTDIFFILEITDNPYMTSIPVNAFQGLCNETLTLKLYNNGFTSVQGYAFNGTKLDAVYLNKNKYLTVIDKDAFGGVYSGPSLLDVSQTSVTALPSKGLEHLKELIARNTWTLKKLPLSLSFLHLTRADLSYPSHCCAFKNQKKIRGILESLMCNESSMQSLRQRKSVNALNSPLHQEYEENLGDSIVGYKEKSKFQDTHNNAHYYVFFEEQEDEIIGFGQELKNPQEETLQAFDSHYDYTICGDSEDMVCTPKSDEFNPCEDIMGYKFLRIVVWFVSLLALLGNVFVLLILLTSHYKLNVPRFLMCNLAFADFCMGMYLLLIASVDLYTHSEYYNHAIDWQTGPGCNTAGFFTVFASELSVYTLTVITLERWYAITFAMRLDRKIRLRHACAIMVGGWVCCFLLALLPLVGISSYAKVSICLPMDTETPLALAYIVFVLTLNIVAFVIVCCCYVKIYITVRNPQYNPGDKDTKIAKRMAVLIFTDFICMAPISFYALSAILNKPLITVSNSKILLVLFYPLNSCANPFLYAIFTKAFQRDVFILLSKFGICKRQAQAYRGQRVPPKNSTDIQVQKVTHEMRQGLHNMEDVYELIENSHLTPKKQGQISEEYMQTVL

CNC(=O)c1cc2c(cn1)[nH]c1ccccc12
inactive: Potency [1] | Potency [2] | Potency [3] | Potency [4] | Potency [5]

COc1cc2c(cc1O)CC[C@@H]1[C@@H]2CC[C@]2(C)[C@@H](O)CC[C@@H]12
inactive: Potency [1] | Potency [6] | Potency [3] | Potency [4] | Potency [5]

COc1ccc(-c2cc(=O)c3c(O)c(OC)c(OC)cc3o2)cc1O
inactive: Potency [1] | Potency [6] | Potency [3] | Potency [4] | Potency [5]

O=C1NC(c2cccc([N+](=O)[O-])c2)=CCN1c1ccccc1O
inactive: Potency [1] | Potency [6] | Potency [3] | Potency [4] | Potency [5]

COC(=O)c1c(C)[nH]c(C)c1C(=O)c1ccccc1Cc1ccccc1
inactive: Potency [1] | Potency [6] | Potency [3] | Potency [4] | Potency [5]

CC[n+]1c(/C=C/C=C2/N(C)c3ccccc3C2(C)C)sc2ccccc21
active: Potency [1] 9.08 µM | Potency [3] 0.492 µM | Potency [4] 3.9 µM
inactive: Potency [6] | Potency [5]

O=C(Nc1nc2ccccc2n1CCN1CCOCC1)c1cccc([N+](=O)[O-])c1
inactive: Potency [1] | Potency [6] | Potency [3] | Potency [4] | Potency [5]

CC#CCOC(=O)c1c(C)nc2sc3c(c2c1N)CCC(O)C3 (stereo not given)
inactive: Potency [1] | Potency [6] | Potency [3] | Potency [4]

CN(C)C(=O)[C@H](O)[C@H](Cc1ccccc1)NC(=O)c1cc2cc(Cl)ccc2[nH]1
inactive: Potency [1] | Potency [6] | Potency [3] | Potency [4] | Potency [5]

Nc1nc(SCc2ccc([N+](=O)[O-])cc2)c2ncn([C@@H]3O[C@H](CO)C(O)[C@H]3O)c2n1 (stereo not given in full)
inactive: Potency [1] | Potency [6] | Potency [3] | Potency [4] | Potency [5]

COc1ccc(CCn2nnnc2C2(c3ccc(C)cc3)CC2)cc1
inactive: Potency [1] | Potency [6] | Potency [3] | Potency [4] | Potency [5]

Fc1ccc2[nH]c(CN3CCN(c4ccccn4)CC3)cc2c1
inactive: Potency [1] | Potency [6] | Potency [3] | Potency [4] | Potency [5]

CC(C)COC(=O)OCN1C(=O)CN(CCN2CC(=O)N(COC(=O)OCC(C)C)C(=O)C2)CC1=O
inactive: Potency [1] | Potency [2] | Potency [4] | Potency [5]

O=C(Nc1ccncc1)c1cc([N+](=O)[O-])ccc1Cl
inactive: Potency [1] | Potency [6] | Potency [3] | Potency [4] | Potency [5]

COc1cc2nc(N3CCCN(C)CC3)nc(NC3CCN(Cc4ccccc4)CC3)c2cc1OC
active: Potency [1] 24.6 µM | Potency [3] 28.7 µM | Potency [4] 10.6 µM
inactive: Potency [6] | Potency [5]

O=c1[nH]c(=S)[nH]c(-c2ccccc2)c1Cc1c(O)ccc2ccccc12
inactive: Potency [1] | Potency [6] | Potency [3] | Potency [4] | Potency [5]

O=C(O)c1ccccc1Nc1ccccc1
inactive: Potency [1] | Potency [6] | Potency [3] | Potency [4] | Potency [5]

COc1ccc(/C=C2\COc3ccc(C)cc3C2=O)cc1O
inactive: Potency [2] | Potency [3] | Potency [4]
active: Potency [6] 1.19 µM

Cc1ccc(O)c(N=Nc2ccccc2)n1
active: Potency [6] 8.41 µM | Potency [4] 5.52 µM
inactive: Potency [2] | Potency [3] | Potency [5]

N.N.O=C(O)C1(C(=O)O)CCC1.[Pt+2]
inactive: Potency [1] | Potency [4]

C=C[C@H]1CN2CC[C@@H]1C[C@H]2[C@H](O)c1ccnc2ccc(OC)cc12
inactive: Potency [1] | Potency [4]

CSC(=N)N
inactive: Potency [1] | Potency [4]

CCC1(O)CC2CN(CCc3c([nH]c4ccccc34)[C@@](C(=O)OC)(c3cc4c(cc3OC)N(C=O)C3[C@]45CCN4CC=C[C@@](CC)([C@@H](OC(C)=O)[C@]3(O)C(=O)OC)[C@H]45)C2)C1 (stereo not given in full)
inactive: Potency [1] | Potency [4]

Oc1cc(O)c2c(c1)O[C@H](c1ccc(O)c(O)c1)[C@@H](O)C2
inactive: Potency [1] | Potency [4]

COC(=O)C(C)(N)Cc1ccc(O)cc1 (stereo not given)
inactive: Potency [2] | Potency [6] | Potency [3] | Potency [4]

CN1C2CCC1CC(OC(=O)c1c[nH]c3ccccc13)C2 (stereo not given)
inactive: Potency [1] | Potency [4]

COc1cc(C(O)CO)ccc1O (stereo not given)
inactive: Potency [1] | Potency [4]

COc1cc2c(cc1OC)C1CC(=O)C(CC(C)C)CN1CC2 (stereo not given)
inactive: Potency [1] | Potency [4]

CC(C)NC[C@H](O)COc1ccc(CC(N)=O)cc1
inactive: Potency [1] | Potency [4]

CSC(N)=NCCC[C@H](N)C(=O)O
inactive: Potency [2] | Potency [6] | Potency [3] | Potency [4] | Potency [5]

COc1cc(NS(C)(=O)=O)ccc1Nc1c2ccccc2nc2ccccc12
inactive: Potency [6] | Potency [3]
active: Potency [2] 0.779 µM | Potency [4] 18.1 µM

COc1cc2ncnc(Nc3cccc(Cl)c3)c2cc1OC
inactive: Potency [1] | Potency [4] | viability change, negative = cytotoxic [7] -12.2% [at 19 µM] | activity change, negative = inhibition [8] -1.79% [at 23.6 µM] | activity change, negative = cytotoxicity [9] -20.1% [at 19 µM] | viability change, negative = cytotoxic [10] -14.4% [at 19 µM] | activation [11] -0.89% [at 19 µM] | activity change, negative = cytotoxicity [12] -10.3% [at 15.8 µM] | activation (H2AX phosphorylation) [13] 1.29% [at 31.6 µM]

Cn1c(=O)[nH]c2ncn(C)c2c1=O
inactive: Potency [1] | Potency [4] | Potency [7] | Potency [8] | Potency [9] | Potency [10] | Potency [11] | Potency [12] | Potency [13]

CC(=O)O[C@H]1CC2(C)[C@@H](C[C@@H](O)[C@H]3[C@@]4(C)CC[C@@H](O)[C@@H](C)[C@@H]4CC[C@@]32C)C1=C(CCC=C(C)C)C(=O)O (stereo not given in full)
inactive: Potency [2] | Potency [6] | Potency [3] | Potency [4] | Potency [5]

CC(=O)N[C@@H](Cc1c[nH]c2ccccc12)C(=O)OCc1cc(C(F)(F)F)cc(C(F)(F)F)c1
inactive: Potency [2] | Potency [6] | Potency [3] | Potency [4]
